TWEAK-Fn14 inh: blocks TWEAK-Fn14 interaction in a reporter cell assay; TWEAK-stimulated Fn14 reporter cells, luciferase luminescence, 8 h; inhibition, % at 10 µM; 360,000 compounds, 2% hits; AID 1159606; in the data active = inhibition above about 50%
TROY signal inh: TROY signaling inhibition; 360,000 compounds, 0.98% hits; Q293 LMP1-TROYcd NF-kB luciferase reporter, 4 h; AID 1347056; inhibition, % at 10 µM;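 active = compounds whose plate-normalised and pattern-corrected inhibition of the luciferase reporter signal at the single screening dose is 50% or more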
Peg3 prom inh: reduces Peg3 promoter-driven luciferase expression in HeLa. HeLa PEG-Prom luciferase reporter, luminescence, overnight. inhibition, % at 20 µM. 360,000 compounds, 1.7% hits. AID 588405;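 active = inhibition of at least 50% at 20 µM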
MITF TRPM1 inh: inhibitors of MITF-driven TRPM1 promoter in melanoma cells | SK-MEL-5 TRPM1 promoter luciferase, 24 h | inhibition, % at 12.5 µM | 330,000 compounds, 0.83% hits | AID 488899;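 active = mean inhibition across replicates of 60% or more, whatever share of single replicates reaches that level; inconclusive = some that reach 60%, reason not given; inactive = mean inhibition across replicates below 60%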
EBV LMP1 NFkB: reduces LMP1-driven NF-kappaB luciferase signal; LMP1-induced NF-kappaB luciferase reporter cells, luminescence; inhibition, % at 12.5 µM; 350,000 compounds, 0.69% hits; AID 504558; in the data active = inhibition above about 41%; inconclusive = no clear call, values can overlap the other calls;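 note: 0% = neutral control wells and 100% = reference inhibitor control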
Shn3 inh set2: reduces Shn3 3'UTR luciferase signal in osteoblasts. 360,000 compounds, 0.52% hits. inhibition, % at 12.5 µM. Clone20 osteoblast Shn3 3'UTR firefly luciferase, 24 h;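 active = mean inhibition of at least 75% with every replicate also reaching 75%; inconclusive = mean inhibition at least 75% but some replicate below; inactive = mean inhibition below 75%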;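 note: 0% = median of neutral control wells and 100% = pilot-screen positive control compound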
* hit, by the source's call; u = inconclusive; x = not tested or not shown. A selection: hits, their analogues and other compounds. The true share with any hit is near 4.1%.

SMILES	TWEAK-Fn14 inh	TROY signal inh	Peg3 prom inh	MITF TRPM1 inh	EBV LMP1 NFkB	Shn3 inh set2
Cn1ccc(C(=O)Nc2ccc3c(c2)OCCO3)n1	33.1	-32.9	-33.2	-5.5	30.9	-56.1
CC(NC1CCCC1)c1ccccc1 (centres undefined)	16.0	76.3*	6.2	-5.4	-0.6	-3.1
CC1(C)Cc2c(c(N3CCOCC3)nc3snc(N)c23)CO1	5.0	28.5	64.6*	50.0	-35.4	-17.0
COc1ccc(NC(=O)CN(C)C(=O)c2cccnc2Sc2ccc(C)c(C)c2)cc1	-15.8	-14.4	21.4	2.3	-10.4	9.9
CN=c1scc(-c2ccccc2F)n1/N=C/c1ccc(O)c(O)c1O	98.7*	91.9*	-73.0	85.6*	38.6	88.4*
CCOC(=O)C1(Cc2ccccc2)CCN(Cc2ccc3cc(NC(C)=O)ccc3n2)CC1	20.4	7.3	3.9	-7.8	2.7	7.9
CN1CCN(c2cc3c(c4c2[nH]c2ccccc24)C(=O)CC(C)(C)C3)CC1	18.7	0.7	107.2*	4.8	-22.1	-3.4
CCOc1cc2c3c(c1)C(C)=CC(C)(C)N3C(=O)C2=O	20.3	15.0	17.1	15.3	-4.5	-24.4
c1ccc(-c2cn(-c3ccccc3)c3ncnc(N4CCCCC4)c23)cc1	17.0	28.6	40.2	2.6	-8.5	6.5
Cc1ccc(NC(=O)c2cc(N3C(=O)CCC3=O)ccc2N2CCOCC2)cc1	-24.6	-1.8	1.4	-1.8	-3.1	-5.8
C/C(Cn1nnc([N+](=O)[O-])n1)=N\NC(=O)c1ccc(O)cc1	2.0	-10.7	-2.0	5.0	-16.4	9.7
O=C(CCCc1nc(-c2ccccc2Cl)no1)NC1CCCC1	91.5*	51.8*	38.7	76.4*	22.6	73.1
Cc1cccc(-c2nc(S(=O)(=O)c3ccccc3)c(N3CCOCC3)o2)c1	1.6	-7.1	14.8	-1.5	-3.0	11.1
COc1ccccc1OCC(=O)N/N=C/c1cccc2cccnc12	2.0	3.0	-6.8	11.8	-3.0	3.1
c1cc(CNc2ccc3c(c2)OCCO3)ccn1	81.5*	61.7*	-6.8	10.2	20.6	x
COc1ccc(CNC(=O)C(=O)NCC2OCCCN2S(=O)(=O)c2cccs2)cc1 (centres undefined)	-2.3	10.6	8.0	-3.8	0.6	4.6
CC(=O)c1ccc(OCC(O)CN2CCN(CCN3C(=O)c4cccc5cccc(c45)C3=O)CC2)cc1 (centres undefined)	-56.2	7.8	50.0*	-3.3	-6.7	10.6
CC(=O)Nc1ccc(C(=O)N2CCCCC2c2cc(C(=O)Nc3ccccc3)no2)cc1 (centres undefined)	-28.6	4.7	-10.7	x	x	-9.6
S=C(Nc1ccc(OCc2ccccc2)cc1)Nc1cccc(Cl)c1Cl	-7.9	-23.5	-10.1	-15.9	74.0*	-15.1
CCOc1cccc(C(=O)Nc2cccc(-c3nnc(-c4ccccc4)o3)c2)c1	49.1	24.1	75.8*	-25.7	6.9	14.0
O=C(Nc1cccc(O)c1)c1cc(-c2cccs2)on1	69.3*	7.5	-195.0	-88.3	4.3	7.6
CN(C)c1ccc(/C=N/N2CCN(Cc3ccccc3Cl)CC2)cc1	-14.5	-33.1	-16.9	-12.8	-15.4	-12.4
COc1ccc(-c2noc(CCC(=O)Nc3cccc(C(=O)NC4CC4)c3)n2)cc1OC	-19.3	-12.3	-6.0	x	2.9	-11.8
CC(NC(=O)c1cccc(S(=O)(=O)N2CCc3ccccc32)c1)c1ccco1 (centres undefined)	18.6	1.0	9.1	20.9	2.0	9.5
CN(Cc1ccccc1)C(=O)CN1C(=O)c2ccccc2S1(=O)=O	-5.9	-21.9	-36.7	-1.0	-10.2	1.5
COc1cc(CCC(=O)Nc2ccc(C)c(S(=O)(=O)N3CCCCCC3)c2)cc(OC)c1OC	51.3*	33.8	40.4	25.8	28.0	43.9
S=C(NCc1ccco1)Nc1cc(-c2ccccc2)[nH]n1	21.1	-4.1	-87.2	-28.0	-0.7	-19.7
N#CC1=C(N)S[C@H](C(=O)C23CC4CC(CC(C4)C2)C3)[C@H]1c1ccncc1	15.2	42.8	23.2	-5.7	0.9	20.8
Cc1ccc(-c2nc3cccnc3o2)cc1NC(=O)COc1ccc(C(C)(C)C)cc1	59.1*	55.5*	57.7*	-2.9	80.8*	94.6*

High-throughput results as filed in PubChem BioAssay.
